Among the data in PubChem BioAssay (NCI) are growth values, retold here.

The panel holds about 83,000 compounds, 20% with a hit somewhere; the sample as a whole holds those more often.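 Cells were grown in 96-well plates and exposed to the test compound at a single concentration for 48 hours; results are reported as percent growth, with values below 10 considered active.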 Values without a mark were called inactive. Activity calls are given as the source filed them.

Holding throughout (experiment): NCI-60 one-dose screen, 48 h (100 = growth as untreated, 0 = no growth, -100 = all killed)
Common to all, as to conditions: 10 µM unless noted

Experiment [1] relates to SR leukemia.
The test system of experiment [2] is RPMI-8226 leukemia.
Experiment [3] deals with OVCAR-8 ovarian.
For experiment [4], the system named is OVCAR-5 ovarian.
Experiment [5] relates to OVCAR-4 ovarian.
The test system of experiment [6] is SK-OV-3 ovarian.
For experiment [7], the system named is IGROV1 ovarian.
Experiment [8] relates to OVCAR-3 ovarian.
In experiment [9] the test system is HS 578T breast.
Experiment [10] has as its system NCI/ADR-RES ovarian.

As for `COc1ccc2nc(Cl)c(/C=C/C(=O)c3ccc(NC(=O)CSc4nnc(-c5ccc(Cl)c(Cl)c5)n4-c4ccccc4)cc3)cc2c1`, the growth in [1] is 98.6%; in [2] it was 62%; in [3] it was 92.1%; in experiment [4], 102%; in [5], 103%; in experiment [6], 91.4%. In addition, the growth in [7] is 76.3%; in experiment [8], 105%; in experiment [9] it was 89.3%; in experiment [10], 102%.
For `O=C(Cn1nnc([N+](=O)[O-])n1)c1ccccc1`, the growth is 84.3% in [1]; 40.6% in experiment [2]; 101% in experiment [3]; 114% in experiment [4]; 91.5% in experiment [5]; 99.8% in experiment [6]. For the same compound, the growth is 96.1% in experiment [7], 100% in experiment [8], 106% in experiment [9] and 98.4% in experiment [10].
Take `COc1cc2cc(Oc3ccc(NC(=O)Nc4ccccc4)cc3)c(C)nc2cc1OCCN1CCCCC1`: the growth in [1] is -25.9% (active); in experiment [2], 44.3%; in [3] it was 46.5%; in experiment [4], 119%; in [5], 83.1%; in experiment [6], 110%. The growth in experiment [7] was 92.3%; in experiment [8] it was 101%; in experiment [9] it was 70.4%; in [10], 90.5%.
Turning to `CCN(CCO)CC(C)Nc1ccc([N+](=O)[O-])c2sc3ccccc3c(=O)c12` (stereo not given), the growth in experiment [1] was 13%; in experiment [2], 40.9%; in experiment [3], 26.2%; in experiment [4], 57.7%; in [5], 43.7%; in [6], 45.6%. The growth was -11.3% (active) in experiment [7], 49.1% in [8], 26.8% in [9] and 37.2% in [10].
Regarding `COc1ccc2cc(Cn3cc[n+](Cc4ccc5ccccc5c4)c3)ccc2c1`, the growth is 9.3% (active) in [1]; 1.54% (active) in experiment [2]; 8.73% (active) in [3]; 45.6% in [4]; 8.75% (active) in [5]; 29.8% in experiment [6]. The growth in [7] was -9.16% (active); in experiment [8], 4.18% (active); in experiment [9], 46.3%; in experiment [10], 102%.
Take `C=C(CO)[C@@H]1CC[C@]2(COC3CCCCO3)CC[C@]3(C)[C@H](CC[C@@H]4[C@@]5(C)C=C(C=O)C(=O)C(C)(C)[C@@H]5CC[C@]43C)[C@@H]12` (stereo not given in full): the growth in experiment [1] was -49.9% (active); in experiment [2] it was -35% (active); in [3], -69% (active); in [4], -75.5% (active); in experiment [5] it was -63.8% (active); in [6], -95.8% (active). The growth in experiment [7] is -78.8% (active); in experiment [8] it was -68.8% (active); in [9], -52.3% (active); in [10], -37.5% (active).
Turning to `O=P(O)(O)OCC1OC(n2cnc3c(NCc4ccccc4)ncnc32)C(O)C1O` (stereo not given), the growth in [1] is 41.7%; in experiment [2], 29.5%; in experiment [3], 11.5%; in experiment [4], 57.7%; in experiment [5] it was 25.5%; in experiment [6], 9.33% (active). For the same compound, the growth in experiment [7] is 1.31% (active); in [8], -66.7% (active); in experiment [9] it was 28.2%; in [10], 29.7%.
In the case of `COc1ccc2cc(-c3ccc(-c4ccc(C(=N)N)s4)s3)ccc2c1`, the growth is -14.5% (active) in experiment [1]; -20.9% (active) in experiment [2]; -32.6% (active) in experiment [3]; -33% (active) in experiment [4]; -45.6% (active) in experiment [5]; 97.2% in [6]. The growth is 63% in experiment [7], -61.1% (active) in [8], 90.3% in [9] and -43% (active) in experiment [10].
Take `O=C1NC(=O)c2c1c1c3ccccc3[nH]c1c1oc3ccc(F)cc3c21`: the growth in experiment [1] was 31.5%; in experiment [2], 74.5%; in experiment [3] it was 91.6%; in experiment [4], 84.1%; in experiment [5], 57.8%; in experiment [6] it was 84%. The growth was 21.1% in experiment [7], 83.1% in experiment [8], 82.2% in experiment [9] and 79.1% in [10].
In the case of `COC(=O)c1nc(-c2ccccc2)oc1S(=O)(=O)N1CCC(C(N)=O)CC1`, the growth in experiment [1] was -3.16% (active); in experiment [2], 41.3%; in experiment [3], 83.7%; in [4] it was 76.7%; in experiment [5], 61.2%; in experiment [6], 101%. Besides, the growth was 51.4% in [7], 16.2% in [8], 86.7% in experiment [9] and 111% in [10].
For `CCN(CC)S(=O)(=O)c1ccc(S(=O)(=O)N2CCC[C@@H](C(=O)N3CCN(C(=O)OC(C)(C)C)CC3)C2)cc1`, the growth is 31.7% in experiment [1]; 53.7% in experiment [2]; 63.3% in experiment [3]; 102% in [4]; 26.1% in experiment [5]; 90.5% in [6]. For the same compound, the growth in [7] is 86.1%; in [8], 73.5%; in [9] it was 87.2%; in experiment [10] it was 62%.
For `O=C1NC(=C(Cl)Cl)/C(=N/S(=O)(=O)NCCc2c[nH]c3ccccc23)N1`, the growth was 53.3% in experiment [1]; 14.8% in experiment [2]; 92.9% in experiment [3]; 48.3% in experiment [4]; 58.6% in experiment [5]; 62.2% in [6]. Also, the growth was 98.7% in experiment [7], -25.8% (active) in experiment [8], 27.3% in experiment [9] and 67.9% in experiment [10].
As for `O=C1C(Cl)=C(NCCN2CCOCC2)C(=O)c2ncccc21`, the growth was -17.9% (active) in experiment [1]; 20.4% in [2]; 31.1% in [3]; -22.8% (active) in experiment [4]; 95.8% in [5]; 41.5% in experiment [6]. Also, the growth in experiment [7] was -58.8% (active); in [8], -63.5% (active); in experiment [9], 1.02% (active); in experiment [10], 67.8%.
